Measured values published in PubChem BioAssay (NCI).
This is part of a sample that, as a whole, favours compounds with a hit. Of some 79,000 tested, about 15% had one in any assay. Unmarked numbers belong to inactive results. The source made the active and inactive calls. No stated cut-off is given here; in the data, active means growth inhibition above about 70%; inactive means the rest.

Key:
[1] = NCI Yeast Anticancer Drug Screen. Data for the rad50 strain (AID 155);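 further: 0% = growth of vehicle-only cultures of the same strain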; details: S. cerevisiae rad50 strain growth inhibition, stronger effect = higher value
Outline: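 A DNA repair-deficient yeast mutant serves as the test organism; compound-induced growth inhibition is calculated against vehicle-treated cells.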

[2] = NCI Yeast Anticancer Drug Screen. Data for the mec2-1 strain (AID 157); details: S. cerevisiae mec2-1 strain, stronger effect = higher value
Outline: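 Compounds were applied to mec2-1 yeast cells. Their growth was then compared with that of vehicle-treated cultures to give growth inhibition.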

[3] = NCI Yeast Anticancer Drug Screen. Data for the sgs1 mgt1 strain (AID 161);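 further: 0% = growth of cultures given vehicle only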; details: S. cerevisiae sgs1 mgt1 strain, stronger effect = higher value
Outline: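 Percent growth inhibition was derived by comparing compound-exposed mutant yeast with vehicle-exposed cultures. The strain carries alterations in DNA damage repair.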

[4] = NCI Yeast Anticancer Drug Screen. Data for the cln2 rad14 strain (AID 165);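 further: 0% = growth equal to vehicle treated cultures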; details: S. cerevisiae cln2 rad14 strain, stronger effect = higher value
Outline: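 Strain: cln2 rad14 yeast, altered in cell cycle control and DNA damage repair. Read-out: growth inhibition vs vehicle.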

[5] = NCI Yeast Anticancer Drug Screen. Data for the bub3 strain (AID 167); details: S. cerevisiae bub3 mutant strain, stronger effect = higher value
Outline: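 Inhibition values come from growth of compound-treated mutant yeast normalised to vehicle-treated controls.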

[6] = NCI Yeast Anticancer Drug Screen. Data for the mlh1 rad18 strain (AID 175); details: S. cerevisiae mlh1 rad18 strain growth inhibition, stronger effect = higher value
Outline: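 A repair-deficient yeast strain is exposed to test compound, and growth is scored relative to vehicle-treated controls.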

[7] = at 5.0 µM (retest, dose inferred, filed as 0.5)
[8] = at 50.0 µM (retest, dose inferred, filed as 5.0)

SMILES | growth inhibition [1, 7] | growth inhibition [1, 8] | growth inhibition ([1]; at 50.0 µM) | growth inhibition [2, 7] | growth inhibition [2, 8] | growth inhibition ([2]; at 50.0 µM) | growth inhibition [3, 7] | growth inhibition [3, 8] | growth inhibition ([3]; at 50.0 µM) | growth inhibition [4, 7] | growth inhibition [4, 8] | growth inhibition ([4]; at 50.0 µM) | growth inhibition [5, 7] | growth inhibition [5, 8] | growth inhibition ([5]; at 50.0 µM) | growth inhibition [6, 7] | growth inhibition [6, 8] | growth inhibition ([6]; at 50.0 µM)
CCCCCCC[CH2][Sn]([CH2]CCCCCCC)([O]c1cccc2cccnc12)[O]c1cccc2cccnc12 | 21% | 21% | 89.7% (active) | 18% | 18% | 87.7% (active) | 14% | 14% | 89.7% (active) | 9% | 9% | 85.4% (active) | 4% | 4% | 90.1% (active) | 10% | 10% | 86.3% (active)
CC(C)C(=O)N1Cc2cc(Cl)cc(Cl)c2OC(=O)c2ccccc21 | 18% | 3% | 71% (active) | -1% | 17% | 36.1% | -13% | 3% | 43.6% | 32% | 47% | 48.7% | 19% | 28% | 52.9% | 4% | 11% | 57.9%
O=C1Nc2c(ccc(Cl)c2I)C1=O | -28% | 97% (active) | 92.2% (active) | -3% | 99% (active) | 94.3% (active) | -13% | 70% (active) | 92.3% (active) | 9% | 98% (active) | 91.2% (active) | -5% | 98% (active) | 91.6% (active) | -27% | 99% (active) | 91.7% (active)
CCOc1ccc2nc(Cl)sc2c1 | -17% | 67% | 82.5% (active) | -7% | 91% (active) | 89.8% (active) | 6% | 79% (active) | 69.5% | 31% | 39% | 94% (active) | 1% | 97% (active) | 96.3% (active) | -12% | 89% (active) | 79% (active)
Cc1ccc(C2C(O)=C(c3ccccc3)Sc3ccc(C)cc32)cc1 (stereo not given) | 12% | 33% | 35.6% | -5% | 77% (active) | 2.45% | 5% | 74% (active) | 77% (active) | -5% | 51% | 23.2% | -4% | 39% | 13.4% | -8% | 81% (active) | 31.4%
CC1CCC(C(C)C)C(OC(=O)Nc2ccc(S(=O)(=O)N(C)C)cc2)C1 (stereo not given) | 25% | 82% (active) | 96% (active) | 18% | 92% (active) | 95.2% (active) | 46% | 83% (active) | 96% (active) | 8% | 82% (active) | 95.5% (active) | 29% | 90% (active) | 92.5% (active) | 32% | 88% (active) | 95.8% (active)
Nc1ccc(S(=O)(=O)NCc2nccs2)cc1 | -5% | 81% (active) | 17.9% | 14% | 58% | 50% | 2% | 53% | 28.4% | -7% | 60% | 47.4% | 37% | 80% (active) | 31.7% | 11% | 87% (active) | 70.5% (active)
Cn1c(-c2ccc(/C=N/NC(=S)N/N=C/c3ccc(-c4c[n+]5ccsc5n4C)cc3)cc2)c[n+]2ccsc12 | 72% (active) | 95% (active) | 88.6% (active) | 66% | 98% (active) | 91.2% (active) | 73% (active) | 98% (active) | 91.4% (active) | 34% | 91% (active) | 86.4% (active) | 60% | 89% (active) | 90.3% (active) | 72% (active) | 97% (active) | 88% (active)
O=C(O)CCCCCCCCC(=O)CCl | 9% | 97% (active) | 98.8% (active) | 23% | 99% (active) | 99.5% (active) | 29% | 98% (active) | 99% (active) | 14% | 98% (active) | 97.5% (active) | 48% | 98% (active) | 99.5% (active) | 38% | 98% (active) | 99.2% (active)
CCC1=C(c2ccccc2)C(O)(c2ccccc2)C(CC)C1=O (stereo not given) | -3% | 99% (active) | 94% (active) | -5% | 99% (active) | 92.5% (active) | -7% | 99% (active) | 97.3% (active) | 5% | 99% (active) | 92.2% (active) | -4% | 99% (active) | 97.7% (active) | -2% | 98% (active) | 97.8% (active)
